Source: PubChem BioAssay
Most compounds without a hit are left out; they make up all but 1.1% or so of the library.
E-sel TNF inh: TNF alpha driven E-selectin expression inhibition | inhibition, % at 2 µM | HUVEC TNFa-induced E-selectin immunofluorescence, high content | AID 1246 | 0.71% of 120,000 active;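 active means inhibition above the batch mean plus 3 SD, and confirmed as a hit on visual image review, cut at about 43% in these data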;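 further: 0% = TNF-stimulated DMSO wells and 100% = unstimulated control wells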
TNFa cytotox: toxic to HUVEC cells under TNF alpha stimulation; cell count reduction, % at 2 µM; 0.17% of 93,000 active; HUVEC TNFalpha-stimulated, Hoechst cell count, imaging;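 active means cell count reduction exceeding the screen mean by over 5 SD, scaled to untreated wells per plate, cut at about 78% in these data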;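 further: cells counted after 24 h of TNF alpha exposure following the 1 h pretreatment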
F-actin modifier: alters cytoskeleton assembly in HUVEC cells. HUVEC TNFa F-actin phalloidin imaging, high content. inhibition, % at 2 µM. 0.18% of 91,000 active. AID 836;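 active means inhibition above the batch mean plus 3 SD and confirmed as a hit by visual image inspection, cut at about 30% in these data, passing the limit was not always enough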
VCAM1 TNFa inh: reduces TNF alpha induced VCAM1 expression in HUVEC | 0.48% of 95,000 active | HUVEC TNFa-induced VCAM-1 immunofluorescence, high-content imaging | inhibition, % at 2 µM;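 active means inhibition above the batch mean plus 3 SD, with images confirmed as a hit by eye, cut at about 37% in these data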;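 further: 0% = TNF-stimulated DMSO wells and 100% = unstimulated control wells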
Numbers without * were called inactive; · = no result shown.

SMILES	E-sel TNF inh	TNFa cytotox	F-actin modifier	VCAM1 TNFa inh
COc1ccc2[nH]c(=O)c(CN(C(=O)c3ccncc3)C(C)C)cc2c1	4	-77	48*	95*
Cc1ccc(NC(=O)CC2S/C(=N/c3nccs3)N(C)C2=O)c(C)c1 (stereo unspecified)	1	35	-8	-3
COc1cc2c(=O)n(-c3ccc(C)cc3)c(=O)n(CC(=O)c3ccc4c(c3)OCO4)c2cc1OC	-5	·	·	·
COc1ccc(Cn2c(CCCO)nc3ccccc32)cc1OC	3	81*	-12	0
CC(C)(CO)NC(=O)CCCOc1ccc(Cl)cc1Cl	8	-29	31	93*
CC(C)(C)c1cc(OC(=O)c2ccncc2)ccc1O	93*	-3	2	-2
CN(C(=O)CO/N=C/c1ccc(Cl)cc1)c1ccccc1	2	·	·	·
CC(=O)NC(=S)Nc1ccccc1C(=O)Nc1ccccc1	10	·	·	·
COC(=O)CSc1nc(N)nc(C)c1Br	63*	-4	-29	10
CCOc1ccc(C2=Nn3c(nnc3-c3ccccc3OC)SC2)cc1	29	70	-12	99*
CCOc1ccc(-n2cc(C(=O)NCc3ccco3)c3cc(OC)c(OC)cc3c2=O)cc1	·	-16	63*	-4
O=C(NNc1nc2ccccc2s1)Nc1ccccc1	62*	·	·	·
CCN(CC)c1ccc2c(Cl)c(Br)c(=O)oc2c1	96*	-23	28	16
COc1cc(-n2cnnn2)ccc1S(=O)(=O)N1CCOCC1	·	-22	6	-24
O=C(COC(=O)c1c(Cl)ccc(Cl)c1Cl)NC1CCS(=O)(=O)C1 (stereo unspecified)	-40	·	·	·
COc1ccc(N=C2SC(C(=O)O)CC(=O)N2C)cc1 (stereo unspecified)	-1	-30	-19	-4
Cc1nc(NC(C)C)c2oc3ccccc3c2n1	·	91*	-161	78*
COc1ccc(CC(=O)N2CCN=C2SC)cc1	6	-31	5	3
COc1ccc2nc(NC(=O)CSC3=NCCS3)sc2c1	100*	17	22	-6
C=CCc1cccc(C2Nc3ccccc3C(=O)N2O)c1O (stereo unspecified)	62*	-20	-28	-1
Cc1cc(NC(=O)NC(=O)c2cccc(OC(F)(F)C(F)F)c2)n[nH]1	-14	12	-8	91*
COc1ccc(-c2nnc(SCC(=O)N3CCN(c4ccccc4)CC3)o2)cc1OC	-15	·	·	·
Cc1ccc(CSc2nc3ccccc3cc2C=O)cc1	-16	56	-31	95*
CCN(CC)CCOCCOc1cc(C)c(Cl)c(C)c1	8	4	-13	16
CC(=O)c1ccc(NC(=S)NCC(c2ccco2)N2CCCC2)cc1 (stereo unspecified)	-30	·	·	·
SMILES	E-sel TNF inh	TNFa cytotox	F-actin modifier	VCAM1 TNFa inh
COc1ccc(C2C(C#N)=C(N)Oc3cc(C)[nH]c(=O)c32)c(OC)c1OC (stereo unspecified)	3	-21	-1	3
CCN(CC)CC(=O)Nc1sc(C)c(C)c1C(=O)c1ccc(C)cc1	4	·	·	·
Cc1cc(C(=O)Nc2c[nH]c(=O)[nH]c2=O)ccc1[N+](=O)[O-]	15	·	·	·
O=C(NCc1ccc(/C=c2\sc3n(c2=O)CCN=3)o1)C(=O)Nc1ccccc1	-30	·	·	·
O=S1(=O)CCN=C2SC3=C(CCCC3)N21	30	-24	42	12
Cc1ccc(C)n1-c1cccc(NC(=O)c2ccccc2)c1	93*	·	·	·
Cc1ccc2[nH]c3c(c2c1)CN(C(=O)CN1CCN(c2cccc(C)c2C)CC1)CC3	-11	-3	0	-8
COc1cc(OC)c(NC(=O)c2ccco2)cc1Cl	100*	-1	-30	4
COc1ccc(-c2csc3ncnc(Oc4cccc5ccc(C)nc45)c23)cc1	89*	·	·	·
COCCCNC(=O)COc1ccc(S(=O)(=O)NCc2ccccc2)cc1Cl	92*	·	·	·
CSc1nc2nccc(-c3ccc(Oc4ccccc4)cc3)n2n1	1	-42	27	86*
COc1ccccc1NC(=O)CSc1nnc(-c2ccc(NC(C)=O)cc2)n1C	67*	-11	0	-8
CCOc1ccc(-n2nc(C(=O)NCCOC)c3ccccc3c2=O)cc1	2	·	·	·
